Test results reported in PubChem BioAssay (NCI).
The panel holds about 83,000 compounds, 20% with a hit somewhere; the sample as a whole holds those more often.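 The test compound was applied at a single concentration to cells in 96-well plates for 48 hours, and percent growth was recorded.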 Values without a mark were called inactive. Active and inactive are the calls of the source. Rule for the calls: active = growth percent below 10; inactive = the rest.

Each compound was assayed on OVCAR-3 ovarian (assay: NCI-60 one-dose screen, 48 h (100 = growth as untreated, 0 = no growth, -100 = all killed)). Settings: 10 µM unless noted.

| SMILES | growth |
| --- | --- |
| COc1cc2c3c(c4c5ccccc5[nH]c4c2c(OC)c1OC)C(=O)N(O)C3=O | 49.5% |
| Cc1cc2nc3c4cc(O)ccc4n(CCN(C)C)c3nc2cc1C | 3.66% (active) |
| Cc1csc(Nc2nc(-c3ccc(Cl)cc3)nc(C(Cl)(Cl)Cl)n2)n1 | 67% |
| Cc1cc(C)nc(NC(N)=NCCc2ccccc2)n1 | 33.5% |
| COc1cc(-c2c(C#N)c(-c3cccs3)nc3c2c(-c2ccccc2)nn3-c2ccccc2)ccc1O | 101% |
| CN1CCN(c2ccc3nc(-c4[nH]ncc4Nc4ncnc5c4OCCCN5)[nH]c3c2)CC1 | -32.2% (active) |
| COC(=O)[C@]12CC[C@@H](C)[C@H](C)[C@@H]1C1=CC[C@@H]3[C@@]4(C)C[C@@H](O)[C@H](O)[C@@](C)(CO)C4=CC[C@@]3(C)[C@]1(C)CC2 | -61.8% (active) |
| O=C(NO)c1ccc(Cn2c(=O)n(-c3ccccc3)c(=O)c3ccccc32)cc1 | 24.2% |
| COC(=O)[C@]12CC[C@@H](C)[C@H](C)[C@@H]1C1=CC(=O)[C@@H]3[C@@]4(C)C[C@@H](O)[C@H](O)[C@@]5(C)COC(=C45)C[C@@]3(C)[C@]1(C)CC2 | 48.3% |
| Cn1cc(-c2csc(-c3cn(CCN)c4ccc(F)cc34)n2)c2cccnc21 | 84.1% |
| CN(C)CCCCC(C(=O)CBr)(c1ccccc1)c1ccccc1 | -44% (active) |
| CC/C=C\C[C@H]1CC=C2C(=O)C=C[C@@H]2CC=CCCCC(=O)O[C@@H](CCCCC)CC=C2C(=O)C=C[C@@H]2CC=CCCCC(=O)O[C@@H](CCCCC)CC=C2C(=O)C=C[C@@H]2CC=CCCCC(=O)O[C@@H](CCCCC)CC=C2C(=O)C=C[C@@H]2CC=CCCCC(=O)O1 | -14% [7.9 µM] (active) |
| Clc1ccc2c(NCCNc3nc(-c4ccccc4)cc(-c4ccccc4)n3)ccnc2c1 | -85.6% (active) |
| Cc1ccc(N(CC(=O)Nc2ccc(S(=O)(=O)N3CCC(N4CCCC4)CC3)cc2)S(=O)(=O)c2ccc(Cl)cc2)cc1 | -22.4% (active) |
| Oc1ccc(Nc2ccccc2)cc1 | 94.2% |
| CCCCCCCCNc1cccc2c1C(=O)c1ccccc1C2=O | 92.6% |
| Cc1cc(N(CCCNc2ccnc3cc(Cl)ccc23)Cc2ccco2)nc(N2CCN(C)CC2)n1 | 56.6% |
| C=C1C(=O)O[C@H]2[C@H]1CC/C(Cn1cc(-c3ccc(OC)cc3)nn1)=C\CC[C@@]1(C)O[C@@H]21 | -83.9% (active) |
| O=c1[nH]c2c3ccncc3cc(-c3cccc(Cl)c3)c2c2cnccc12 | -22.8% (active) |
| O=C1CNCCN1 | 109% |

| SMILES | growth |
| --- | --- |
| COc1ccc(/C=C/C(=O)NCC(C)O)cc1 (stereo not drawn) | 103% |
| O=C1Nc2ccccc2/C1=C/c1cn(CCCn2c3ccccc3c(=O)c3ccccc32)c2ccccc12 | 84.9% |
| Cn1cc(-c2csc(-c3c[nH]c4ccc(F)cc34)n2)c2cccnc21 | -2.33% (active) |
| Cc1cc(Cl)nc(N(CCCNc2ccnc3cc(Cl)ccc23)Cc2ccco2)n1 | 35.7% |
| COc1cc(/C=C/c2cc(/C=C/c3ccc(O)c(OC)c3)n(-c3ccc(Cl)cc3)c(=O)n2)ccc1O | 83.8% |
| CC1(c2ccccc2)OC1C(=O)O (stereo not drawn) | 103% |
| COc1cc(/C=C2\C(=O)N(CC(O)COc3cc(O)c4c(=O)cc(-c5ccccc5)oc4c3)c3ccccc32)cc(OC)c1O (stereo not drawn) | 69.5% |
| Oc1cccc2oc(=S)[nH]c12 | 125% |
| COc1ccc2c(c1)c(-c1nc(-c3c[nH]c4ncccc34)cs1)cn2CCN | 70.5% |
| C=C(C)[C@@H]1CC[C@]2(C(=O)N3CCCNCC3)CC[C@]3(C)[C@H](CC[C@@H]4[C@@]5(C)CCC(=O)C(C)(C)[C@@H]5CC[C@]43C)[C@@H]12 | 98.8% |
| Cc1ccc(NC2CC(=O)N(c3c(C)cc(C)cc3C)C2=O)c(C)c1 (stereo not drawn) | 115% |
| CC1c2ccccc2N(S(=O)(=O)c2ccccc2)C1C (stereo not drawn) | 98.1% |
| Nc1ccc(Cl)cn1 | 106% |
| CCc1nnc(NC(=O)c2ccoc2COc2ccccc2)s1 | 33.8% |
| Nc1c2c(nc3ccc(Br)cc13)CC(c1ccccc1)CC2=O (stereo not drawn) | 14.7% |
| CC(C)(C)n1cc(-c2ccnc(NCCCNS(=O)(=O)c3ccc(Cl)cc3)c2)c(-c2cccc(F)c2)n1 | 84.2% |
| COc1cc(/C=N/NC(=S)NNC(=S)NC2CCCCC2)cc(OC)c1OC | 103% |
| COc1ccc2[nH]c(-c3ccc(Cl)cc3)cc(=O)c2c1 | 106% |
| Cc1cc(N(CCCNc2ccnc3cc(Cl)ccc23)Cc2ccco2)nc(Cl)n1 | 66.1% |

These compounds were tested on HS 578T breast in the same assay as above. Settings: 10 µM unless noted.

| SMILES | growth |
| --- | --- |
| COc1cc2c3c(c4c5ccccc5[nH]c4c2c(OC)c1OC)C(=O)N(O)C3=O | 67.4% |
| Cc1cc2nc3c4cc(O)ccc4n(CCN(C)C)c3nc2cc1C | 14.1% |
| Cc1csc(Nc2nc(-c3ccc(Cl)cc3)nc(C(Cl)(Cl)Cl)n2)n1 | 101% |
| Cc1cc(C)nc(NC(N)=NCCc2ccccc2)n1 | 45.3% |
| COc1cc(-c2c(C#N)c(-c3cccs3)nc3c2c(-c2ccccc2)nn3-c2ccccc2)ccc1O | 78.6% |
| CN1CCN(c2ccc3nc(-c4[nH]ncc4Nc4ncnc5c4OCCCN5)[nH]c3c2)CC1 | -5.79% (active) |
| COC(=O)[C@]12CC[C@@H](C)[C@H](C)[C@@H]1C1=CC[C@@H]3[C@@]4(C)C[C@@H](O)[C@H](O)[C@@](C)(CO)C4=CC[C@@]3(C)[C@]1(C)CC2 | -35.1% (active) |
| O=C(NO)c1ccc(Cn2c(=O)n(-c3ccccc3)c(=O)c3ccccc32)cc1 | 57.8% |
| COC(=O)[C@]12CC[C@@H](C)[C@H](C)[C@@H]1C1=CC(=O)[C@@H]3[C@@]4(C)C[C@@H](O)[C@H](O)[C@@]5(C)COC(=C45)C[C@@]3(C)[C@]1(C)CC2 | 49.7% |
| Cn1cc(-c2csc(-c3cn(CCN)c4ccc(F)cc34)n2)c2cccnc21 | 77.9% |
| CN(C)CCCCC(C(=O)CBr)(c1ccccc1)c1ccccc1 | 24.2% |
| CC/C=C\C[C@H]1CC=C2C(=O)C=C[C@@H]2CC=CCCCC(=O)O[C@@H](CCCCC)CC=C2C(=O)C=C[C@@H]2CC=CCCCC(=O)O[C@@H](CCCCC)CC=C2C(=O)C=C[C@@H]2CC=CCCCC(=O)O[C@@H](CCCCC)CC=C2C(=O)C=C[C@@H]2CC=CCCCC(=O)O1 | 41.9% [7.9 µM] |
| Clc1ccc2c(NCCNc3nc(-c4ccccc4)cc(-c4ccccc4)n3)ccnc2c1 | -17.2% (active) |
| Cc1ccc(N(CC(=O)Nc2ccc(S(=O)(=O)N3CCC(N4CCCC4)CC3)cc2)S(=O)(=O)c2ccc(Cl)cc2)cc1 | 66% |
| Oc1ccc(Nc2ccccc2)cc1 | 105% |
| CCCCCCCCNc1cccc2c1C(=O)c1ccccc1C2=O | 95.7% |
| Cc1cc(N(CCCNc2ccnc3cc(Cl)ccc23)Cc2ccco2)nc(N2CCN(C)CC2)n1 | 67.6% |
| C=C1C(=O)O[C@H]2[C@H]1CC/C(Cn1cc(-c3ccc(OC)cc3)nn1)=C\CC[C@@]1(C)O[C@@H]21 | 75.6% |
| O=c1[nH]c2c3ccncc3cc(-c3cccc(Cl)c3)c2c2cnccc12 | 5.48% (active) |
| O=C1CNCCN1 | 100% |

| SMILES | growth |
| --- | --- |
| COc1ccc(/C=C/C(=O)NCC(C)O)cc1 (stereo not drawn) | 94.4% |
| O=C1Nc2ccccc2/C1=C/c1cn(CCCn2c3ccccc3c(=O)c3ccccc32)c2ccccc12 | 85.2% |
| Cn1cc(-c2csc(-c3c[nH]c4ccc(F)cc34)n2)c2cccnc21 | 76.1% |
| Cc1cc(Cl)nc(N(CCCNc2ccnc3cc(Cl)ccc23)Cc2ccco2)n1 | 58.8% |
| COc1cc(/C=C/c2cc(/C=C/c3ccc(O)c(OC)c3)n(-c3ccc(Cl)cc3)c(=O)n2)ccc1O | 87.4% |
| CC1(c2ccccc2)OC1C(=O)O (stereo not drawn) | 109% |
| COc1cc(/C=C2\C(=O)N(CC(O)COc3cc(O)c4c(=O)cc(-c5ccccc5)oc4c3)c3ccccc32)cc(OC)c1O (stereo not drawn) | 85.1% |
| Oc1cccc2oc(=S)[nH]c12 | 109% |
| COc1ccc2c(c1)c(-c1nc(-c3c[nH]c4ncccc34)cs1)cn2CCN | 62.3% |
| C=C(C)[C@@H]1CC[C@]2(C(=O)N3CCCNCC3)CC[C@]3(C)[C@H](CC[C@@H]4[C@@]5(C)CCC(=O)C(C)(C)[C@@H]5CC[C@]43C)[C@@H]12 | 94.2% |
| Cc1ccc(NC2CC(=O)N(c3c(C)cc(C)cc3C)C2=O)c(C)c1 (stereo not drawn) | 104% |
| CC1c2ccccc2N(S(=O)(=O)c2ccccc2)C1C (stereo not drawn) | 92.7% |
| Nc1ccc(Cl)cn1 | 99.7% |
| CCc1nnc(NC(=O)c2ccoc2COc2ccccc2)s1 | 62% |
| Nc1c2c(nc3ccc(Br)cc13)CC(c1ccccc1)CC2=O (stereo not drawn) | 30.9% |
| CC(C)(C)n1cc(-c2ccnc(NCCCNS(=O)(=O)c3ccc(Cl)cc3)c2)c(-c2cccc(F)c2)n1 | 87.9% |
| COc1cc(/C=N/NC(=S)NNC(=S)NC2CCCCC2)cc(OC)c1OC | 106% |
| COc1ccc2[nH]c(-c3ccc(Cl)cc3)cc(=O)c2c1 | 99.7% |
| Cc1cc(N(CCCNc2ccnc3cc(Cl)ccc23)Cc2ccco2)nc(Cl)n1 | 75.4% |
